# Data published in PubChem BioAssay AID574 (The Scripps Research Institute Molecular Screening Center, 2007).
# The campaign covered roughly 65,000 compounds. About 450 (0.69%) were called active. Many of the other results were omitted from the sample, so actives are more common in it than they were. Unmarked numbers belong to inactive results.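 Rule for the calls: active = activation above a set limit, the screen-wide mean activation plus 3 SD (cut at about 8.5% in these data); inactive = the rest.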
# Target: 5-hydroxytryptamine receptor 1E (Homo sapiens) (UniProt P28566)
# Sequence (P28566 whole entry, looked up): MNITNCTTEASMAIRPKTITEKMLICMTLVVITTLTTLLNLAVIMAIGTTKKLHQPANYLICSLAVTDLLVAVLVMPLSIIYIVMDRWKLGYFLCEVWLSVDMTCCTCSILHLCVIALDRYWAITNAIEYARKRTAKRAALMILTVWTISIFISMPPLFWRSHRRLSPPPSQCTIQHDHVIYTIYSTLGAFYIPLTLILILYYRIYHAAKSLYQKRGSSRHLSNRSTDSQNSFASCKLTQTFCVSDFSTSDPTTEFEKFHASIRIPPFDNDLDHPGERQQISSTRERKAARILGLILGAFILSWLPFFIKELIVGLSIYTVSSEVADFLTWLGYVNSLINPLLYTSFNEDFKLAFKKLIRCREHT
# Experiment: 5-HT1E receptor agonists, primary screen, cell-based, HTS (AID 574);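 note: 100% = positive control agonist at 1 µM giving full maximal response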
# Conditions: CHO 5-HT1E Ga15 NFAT-bla reporter, FRET; at 6 µM; active compounds read high; 0% DMSO wells, 100% control agonist wells
row,Structure (SMILES),activation
1,NC(=S)c1ccc(C(N)=S)o1,0%
2,O=C(CN(Cc1ccccc1)C(=O)c1ccc2c(c1)OCCO2)NCc1ccc2c(c1)OCO2,-1.2%
3,O=C(O)CN(Cc1ccco1)S(=O)(=O)c1ccc(F)cc1,0%
4,CC1(C)CN=C(N2CCN(c3ncnc4sc5c(c34)CCCC5)CC2)S1,-0.6%
5,CCOC(=O)N1CCN(C(=O)c2cnc3n(c2=O)CCS3)CC1,4.1%
6,CC(=O)N1CCN(c2cccc(C)c2C)CC1,0.3%
7,COCCCNC(=O)C1CC(=O)N(c2ccc(C)cc2)C1 (stereo not drawn),-1.2%
8,CN1CCN(CCCNC(=O)c2cc3c(=O)oc4ccccc4c3s2)CC1,14.9% (active)
9,COc1ccc(C2OC(=O)CC2C(=O)NC(C)C)cc1 (stereo not drawn),0.2%
10,O=C(Nc1ccc(Oc2ccccc2)cc1)c1ccco1,0.3%
11,CCCc1nnc(NC(=O)c2cc(OC)cc(OC)c2)s1,0.7%
12,COc1cccc(-c2nc3n(n2)C(c2ccccc2Cl)C(C(N)=O)=C(C)N3)c1 (stereo not drawn),-0.2%
13,FC(F)(F)c1cc(-c2cccs2)nc(NCc2ccco2)n1,-1.9%
14,Clc1ccc(C=NC23CN4CN(CN(C4)C2)C3)cc1,-0.1%
15,Cc1c(CN2CCC(C)CC2)c(=O)n(-c2ccccc2)n1C,-0.1%
16,Cc1nc(NCCN)c(C#N)c2c1COC(C)(C)C2,-0.4%
17,CCOc1c(OC)cc(C2C(C#N)=C(N)Oc3n[nH]c(-c4ccncc4)c32)cc1OC (stereo not drawn),0.7%
18,O=S(=O)(NCc1ccccc1Cl)c1cnc[nH]1,0.3%
19,CCn1c(Cc2ccccc2)nnc1SCc1nc2ccccc2c(=O)[nH]1,-0.1%
20,CCOC(=O)c1cc2c(n(-c3ccc(C)cc3)c1=O)CCCC2=O,0.8%
21,O=C(Nc1ccccc1)Nc1ccccc1C(=O)NCc1ccco1,-0.6%

row,Structure (SMILES),activation
1,CCN(CC)P(=O)(C(NC(=O)OC)C(F)(F)C(F)(F)C(F)(F)C(F)F)N(CC)CC (stereo not drawn),0.8%
2,COc1ccccc1-n1cnc2cc(C(=O)NCC3CCCO3)ccc21 (stereo not drawn),0%
3,CCC(=O)Nc1nc(OC)cc(OC)n1,-0.6%
4,O=C(Nc1ccccc1C(F)(F)F)c1cc(-c2ccc(O)cc2)on1,0.1%
5,CCCOc1ccccc1C(=O)NCCCC(=O)O,0%
6,COc1ccc(C(=O)N(Cc2ccc(N(C)C)cc2)C2CCS(=O)(=O)C2)cc1 (stereo not drawn),0.3%
7,CCOC(=O)CCc1c(C)c(C#N)c2[nH]c3ccccc3n2c1=O,-0.2%
8,CCn1c(=N)c(S(=O)(=O)c2ccc(F)cc2)cc2c(=O)n3ccccc3nc21,4.4%
9,COC(=O)c1ccc(CSc2nc3ccccc3c(=O)n2-c2cccc(OC)c2)o1,1.3%
10,Cc1ccc(NC2=NC(c3ccccc3)n3c(nc(C)cc3=O)N2)cc1 (stereo not drawn),0.3%
11,CC1CN(c2cc(=O)n(Cc3ccc(F)cc3)c(=O)[nH]2)CC(C)O1 (stereo not drawn),0.8%
12,CC1(C)Cc2ccccc2-c2nnc(-c3cccc(O)c3)n21,0.2%
13,COc1cccc(C(CC(=O)NCCN2CCOCC2)NS(=O)(=O)c2ccc(C)cc2)c1OC (stereo not drawn),0.5%
14,O=C(Nc1c(-c2ccccc2)nc2c(Br)cc(Br)cn12)c1ccco1,-0.3%
15,Cc1c2cnn(-c3ccccc3)c(=O)c2c(C)n1CCCC(=O)N1CCN(C)CC1,1%
16,c1n[nH]c(NCc2ccc3c(c2)OCO3)n1,-0.5%
17,Cc1ccc(N(C(=O)CC2NC(=O)NC2=O)C2(C(=O)NC3CCCC3)CCCCC2)cc1 (stereo not drawn),-0.5%
18,Cc1ccc(CNC(=O)CCCNC(=O)c2ccc(Cl)cc2)n1C,-0.6%
19,Cc1cc(=O)n(C)c(=O)n1CCCNc1ccccc1,-0.1%
20,Cc1ccc(F)cc1NC(=O)c1ccc2c(c1)OCO2,-0.9%
21,CCOC(=O)N1CCC(NC(=O)c2ccc3nc(N4CCOCC4)sc3c2)CC1,-0.6%

row,Structure (SMILES),activation
1,Cc1cc(=O)n2nc(N3CCCC(C(=O)N4CCN(C)CC4)C3)sc2n1 (stereo not drawn),0%
2,CC1=C(C(=O)OC2CCCCC2)C(c2cccnc2)n2ncnc2N1 (stereo not drawn),-0.4%
3,Cc1ccc(C(=O)NCCNS(=O)(=O)c2ccccc2)cc1,-1.7%
4,NC(CSC12CC3CC(CC(C3)C1)C2)C(=O)O (stereo not drawn),0.4%
5,COc1ccc(N2C(=O)CCC(C(=O)Nc3ccccn3)C2c2ccc(OC)c(OC)c2)cc1 (stereo not drawn),2.5%
6,Cc1ccc(S(=O)(=O)N2C3C=CC(C3)C2C(=O)O)cc1 (stereo not drawn),-0.4%
7,CCOC(=O)C1(c2ccccc2)NC(c2ccc(N(C)C)cc2)C2C(=O)N(C)C(=O)C21 (stereo not drawn),0.7%
8,O=C(CC(NCCN1CCOCC1)C(=O)O)Nc1cccc(Cl)c1 (stereo not drawn),-1.2%
9,CCCCOc1ccccc1/C=c1/sc2nc(-c3oc4ccccc4c3C)nn2c1=O,0.1%
10,O=C(Nc1c(Cl)cccc1Cl)C1CCC1,0.5%
11,CC(CCO)Nc1nc2c([nH]1)c(=O)n(C)c(=O)n2C (stereo not drawn),-1.6%
12,CCc1c(C)sc(NC(=O)OC)c1C(=O)N1CCOCC1,14.2% (active)
13,Cc1cc(C(=O)OCC(=O)c2c(N)n(C)c(=O)n(C)c2=O)c(C)o1,0.7%
14,O=C(OC1CCOC1=O)c1ccc(-c2nc3ccccc3s2)s1 (stereo not drawn),-0.6%
15,Cn1c(C(=O)NCCCN2CCN(c3cccc(Cl)c3)CC2)cc2c(=O)n(C)c3ccccc3c21,14.6% (active)
16,CCCCn1nnnc1NCc1cc(OC)c(OC)c(OC)c1,-0.7%
17,O=C(OCc1nnc(-c2ccccc2)o1)c1ccc2c(c1)C(=O)N(CCc1ccccc1)C2=O,0.4%
18,N#Cc1c(/N=C/N2CCCC2)oc(-c2ccccc2)c1-c1ccccc1,0.2%
19,CCCCN(C)C(=O)c1ccc2c(c1)N(CC)C(=O)c1ccccc1S2(=O)=O,-1.1%
20,C[C@@H](Nc1nc(-c2ccccc2)nc2c1oc1ccccc12)C(=O)O,-0.7%
21,COc1ccccc1C(=O)N1CCN=C1SCc1cccnc1,-0.4%
